# Data as given in PubChem BioAssay AID1063 (University of Pittsburgh Molecular Library Screening Center, 2008).
# Hit rate of the full screen: of about 200,000 compounds, about 18,000 (9%) were called active. Shown is part of a subset that was picked to be rich in actives. Values without a mark were called inactive. No stated cut-off is given here; in the data, active means inhibition above about 50%; inactive means the rest.
# Experiment: antileishmanial activity against promastigotes – primary screen (AID 1063);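 further: promastigotes grown with compound for 44 hours at 28 °C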
# Settings: Leishmania major promastigotes, resazurin fluorescence viability; at 10 µM; hits give high values
row,SMILES,inhibition
1,O=C(/C=C/c1ccc([N+](=O)[O-])cc1)NCCSCc1ccco1,62.9% (active)
2,COCCN(Cc1nc(-c2ccc(C(F)(F)F)cc2)no1)C(C)C,0.28%
3,Cc1cc(C)n(-c2ccc(C(=O)O)cc2[N+](=O)[O-])n1,-1.85%
4,COc1ccc(C=Nc2cccc3ncccc23)cc1,-0.39%
5,CCc1[nH]nc(C(=O)N2CCCC(CNS(=O)(=O)c3cccs3)C2)c1C (stereo not drawn),-4.31%
6,Cc1cc(C)c2nc(-c3cccnc3)cc(C(=O)Nc3ccc(S(=O)(=O)Nc4onc(C)c4C)cc3)c2c1,-3.47%
7,Cc1nnc(SCC(=O)N2CCc3ccccc3C2)s1,-1.97%
8,CCC(C)NC(=O)/C=C/c1ccc(S(=O)(=O)NCc2ccco2)cc1 (stereo not drawn),9.36%
9,Cc1ccc(N(C(=O)Cc2cccs2)C(C(=O)NCC2CCCO2)c2ccncc2)cc1 (stereo not drawn),3.99%
10,CC(C)(C)NC(=O)COC(=O)c1cc(Cl)ccc1[N+](=O)[O-],2.68%
11,Cc1ccc(N/C=C/C(=O)c2ccccc2)cc1C,66% (active)
12,O=C(O)COc1ccc(/C=N/O)cc1Br,-4.34%
13,COc1ccc(C2CC(c3ccc(C)cc3)Nc3nc(N)nn32)cc1 (stereo not drawn),3.08%
14,Cc1ccc(N2C(=O)C(CC(=O)Nc3cccc(F)c3)N(CCc3ccncc3)C2=O)cc1 (stereo not drawn),1.18%
15,Cc1nn(C)c(Oc2ccccc2)c1[N+](=O)[O-],6.23%
16,COc1ccc(CCC(=O)OCC(=O)Nc2ccc(C)c(S(=O)(=O)N(C)C)c2)cc1,-10.7%
17,CN(/C(=N/S(=O)(=O)c1cccs1)c1ccccc1)c1ccc(O)cc1,7.12%
18,CCOC(=O)Cc1csc(NC(=O)CSc2ccc(Br)cc2)n1,77.7% (active)
19,Cn1c(=O)c(=O)n(C)c2cc(S(=O)(=O)NCCc3ccccc3)ccc21,18.8%
20,COc1ccc(/C=C/C2=CC(C)(C)NC(=S)N2)c(OC)c1,1.29%
21,Cc1ccc(CN(N=Nc2nonc2N)c2nonc2N)c(C)c1,88.8% (active)
22,Cc1[nH]n(-c2ccc([N+](=O)[O-])cc2)c(=O)c1C=NCCN1CCN(C(=O)c2ccccc2F)CC1,-1.62%
23,CN1C(=O)/C(=C/C=C2\SCCN2C)OC1=S,12.9%
24,CC(NC(=O)C(=O)N/N=C/c1ccc(Cl)cc1)c1ccccc1 (stereo not drawn),5.89%

row,SMILES,inhibition
1,Cc1ccc(N(C(=O)Cc2cccs2)C2C=CS(=O)(=O)C2)cc1Cl (stereo not drawn),3.36%
2,Cc1ccccc1-c1n[nH]c(=S)n1/N=C/c1ccc(-c2ccccc2Br)o1,23%
3,COc1ccc(C(C(=O)NC2CCCCC2)N(C(=O)CCl)c2ccccc2Cl)cc1 (stereo not drawn),-1.95%
4,COc1ccccc1CSc1ncc(-c2ccc([N+](=O)[O-])cc2)[nH]1,76.4% (active)
5,CCOC(=O)c1c(C2CC2)csc1NC(=O)CSCc1c(C)noc1C,100% (active)
6,COC(=O)C1=C(C)N(C)C(C)=C(C(=O)OC)C1c1cccc(Br)c1,52.8% (active)
7,COC(=O)COc1ccc(S(=O)(=O)N2CCOCC2)cc1,-7.05%
8,CC1CN(C2CCN(C(=O)COc3ccccc3)CC2)CC(C)O1 (stereo not drawn),88.1% (active)
9,CC(C)(C)c1csc(NC2=NS(=O)(=O)c3ccccc32)n1,-6.96%
10,Cc1ccc(C(NC(=O)N2CCCC2)C(Cl)(Cl)Cl)cc1F (stereo not drawn),-2.3%
11,CCN(CC(=O)NCCc1ccccc1)S(=O)(=O)c1ccccc1,5.3%
12,NS(=O)(=O)c1ccc(N2C(=O)C3C4CC(C(Br)C4Br)C3C2=O)cc1 (stereo not drawn),-1.02%
13,COc1ccc(O)c(C(=O)c2cnc3c(c2)c(-c2ccc(F)cc2)c(C#N)c(=O)n3C)c1,52.4% (active)
14,COc1cc(OC)cc(-c2nnc(SCC(=O)Nc3ccc(C(=O)O)cc3)s2)c1,-10.5%
15,COc1cc(NS(=O)(=O)c2ccccc2)ccc1-n1nc(C)cc1C,-5.46%
16,O=C(NNC(=S)NC(=O)c1cn(-c2ccccc2)nc1-c1ccccc1)c1ccncc1,54.9% (active)
17,O=C(Nc1cccc(C(F)(F)F)c1)c1cnccn1,7.19%
18,O=C(Cc1ccccc1)N1CCN(S(=O)(=O)c2ccc([N+](=O)[O-])cc2)CC1,5.24%
19,CC1CCCCN1S(=O)(=O)c1ccc(C(=O)Nc2nnc(-c3cccs3)o2)cc1 (stereo not drawn),99.6% (active)
20,O=C(CN1CCN(c2ccc(O)cc2)CC1)NC1CCCc2ccccc21 (stereo not drawn),94.5% (active)
21,CC(C)C(=O)NCc1cc(-c2ccc(Cl)cc2)no1,1.34%
22,CCn1c(COc2ccc(OC)cc2)nnc1SCC(=O)Nc1cc(OC)ccc1OC,60.8% (active)
23,CCCn1c(C(O)c2cc(OC)ccc2OC)nc2ccccc21 (stereo not drawn),19%
24,O=c1oc(/C=C/c2ccccc2)nc2ccccc12,1.06%
